Assay outcomes (PubChem BioAssay)
RORg inh: qHTS for inhibitors of ROR gamma transcriptional activity; Nuclear receptor ROR-gamma (Mus musculus), P51450; Drosophila S2 Gal4-RORgamma UAS-luciferase reporter, 20 h; Potency, µM (series often up to 53.6 µM), inactives show at the highest dose activity change, negative = inhibition, hits mostly inhibitors; hit rate 5.4% among 310,000; AID 2551, 2010; also: potency is read from the fitted curve at half-maximal effect; % is scaled to controls: 0 for no effect and ±100 for the full control effect; nearly all actives have a fitted effect of over 60% in size
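Stable Schneider cell line, Gal4 DNA-binding domain fused to ROR gamma, UAS-luciferase. Cmpd 1 hr RT → CuSO4 700 uM final → 20 hr RT → luciferase reagent 10 min → luminescence.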
uPA generation: qHTS for Inhibitors of Cell Surface uPA Generation | Potency, µM (titrated, usually from 38.3 µM), for inactives: top-dose activity change, negative = inhibition, usual class: inhibitors | hit rate 0.31% among 330,000 | cell surface uPA generation assay, qHTS | AID 540303, 2011; active = well fitted inhibition curve with a large enough effect; inconclusive = small, poorly fitted or top-dose-only effect; inactive = no such curve, though single readings can be large or run the other way; tested in mouse RAW 264.7 cells; also: potency is read from the fitted curve at half-maximal effect; % is scaled to controls: 0 for no effect and ±100 for the full control effect; nearly all actives have a fitted effect of over 55% in size
TRPV1 PAM: HTS Assay for Compounds that Act as Potentiators of the Vanilloid Receptor 1 | hit rate 0.02% among 320,000 | potentiation, % at 8.33 µM | Transient receptor potential cation channel subfamily V member 1 (Homo sapiens), Q8NER1 | TRPV1-expressing cells, Fluo-8 calcium influx, capsaicin EC20 potentiation | AID 540277, 2011; in the data active = potentiation above about 80%; inconclusive = between about 30% and that limit; also: 0% is about no effect
Target sequence (Q8NER1 whole entry, looked up): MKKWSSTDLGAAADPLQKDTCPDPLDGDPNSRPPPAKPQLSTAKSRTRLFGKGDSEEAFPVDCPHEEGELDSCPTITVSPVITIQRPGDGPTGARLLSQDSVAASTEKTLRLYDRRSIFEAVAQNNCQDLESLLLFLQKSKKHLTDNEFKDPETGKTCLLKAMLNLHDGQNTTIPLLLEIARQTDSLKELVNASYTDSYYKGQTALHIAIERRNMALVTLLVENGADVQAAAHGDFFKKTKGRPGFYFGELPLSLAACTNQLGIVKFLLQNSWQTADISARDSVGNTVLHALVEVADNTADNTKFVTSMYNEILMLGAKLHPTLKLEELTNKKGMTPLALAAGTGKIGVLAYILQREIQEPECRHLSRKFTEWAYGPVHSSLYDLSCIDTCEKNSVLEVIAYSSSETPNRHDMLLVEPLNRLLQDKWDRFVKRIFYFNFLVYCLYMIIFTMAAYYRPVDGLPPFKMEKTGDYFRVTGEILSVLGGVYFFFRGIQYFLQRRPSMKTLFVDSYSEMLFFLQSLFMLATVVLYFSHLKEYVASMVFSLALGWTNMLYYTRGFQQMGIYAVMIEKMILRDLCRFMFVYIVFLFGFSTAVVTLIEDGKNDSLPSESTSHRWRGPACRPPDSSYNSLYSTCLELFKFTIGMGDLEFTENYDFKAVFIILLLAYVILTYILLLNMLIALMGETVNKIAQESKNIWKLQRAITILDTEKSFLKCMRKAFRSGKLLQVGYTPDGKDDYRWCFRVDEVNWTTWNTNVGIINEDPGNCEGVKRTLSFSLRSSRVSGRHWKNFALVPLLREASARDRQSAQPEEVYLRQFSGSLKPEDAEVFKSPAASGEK
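TRPV1-expressing cells were cultured overnight at 35.5C and loaded with Fluo-8 calcium dye for 40 to 90 min at room temperature. After a 10 s baseline, compound was added and calcium influx was read kinetically for 3 min (ex 480/em 520 nm).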
VP16 counter: VP16 counterscreen qHTS for inhibitors of ROR gamma transcriptional activity; Drosophila S2 Gal4-VP16 UAS-luciferase, luminescence, 20 h; Potency, µM (doses to about 53.6 µM), for inactives: at the highest dose activity, negative = inhibition, hits mostly inhibitors; hit rate 3.5% among 310,000;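 also: Gal4-VP16 expression switched on by copper sulfate through the metallothionein promoter; potency is read from the fitted curve at half-maximal effect; % is scaled to controls: 0 for no effect and ±100 for the full control effect; nearly all actives have a fitted effect of over 50% in size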
TRPV1 agonist: HTS Assay for Compounds that Act as Agonists of the Vanilloid Receptor 1; Transient receptor potential cation channel subfamily V member 1 (Homo sapiens), Q8NER1; TRPV1-expressing cells, Fluo-8 calcium influx, agonist mode; activation, % at 8.33 µM; hit rate 0.19% among 320,000; AID 540275, 2011; in the data active = activation above about 80%; inconclusive = between about 30% and that limit; also: 0% is about no effect
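Fluo-8 calcium influx in TRPV1-expressing cells, kinetic read (ex 480/em 520 nm). Compound added and read 3 min for agonist activity, followed by capsaicin at EC20 final and 2 min further read for enhancement.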
Active calls of the source: *; ? = inconclusive; nt = no result shown; [ ] = remark or other dose. Sampled rows, rich in hits. Any-hit rate of the full collection: about 5.8%. Unless noted, calls follow the shape of the dose curve; as a rule, active = well fitted curve in the direction sought with a large enough effect; inconclusive = small, poorly fitted or top-dose-only effect, or another doubt; inactive = no such curve, though single readings can be large; an effect the other way counts as inactive or inconclusive.

SMILES | RORg inh | uPA generation | TRPV1 PAM | VP16 counter | TRPV1 agonist
O=C(/C=C/c1ccco1)NC(=S)Nc1ccccc1N1CCCC1 | ? | -17% | 2 | ? | 21
N=c1n(CC(=O)c2ccc(Br)s2)c2ccccc2n1Cc1ccccc1 | 10µM* | ? | -12 | 14µM* | 3
N#C/C(=C(/O)COC(=O)Cc1c[nH]c2ccccc12)c1nc2ccccc2[nH]1 | 10µM* | 3% | 16 | ? | 6
C=C1/C=C(\C)C(C)(O)CC(O)CC(=O)C(O)C(O)C(C)CC(C)OC(=O)/C(C)=C/CC/C=C/C(OC)C(O)CC(C)C1 (configuration not stated) | nt | -7% | nt | nt | nt
COc1cccc(NC(=O)c2ccnc(N3CCC(C(=O)NCc4ccccc4OC)CC3)c2)c1 | 26% | 0% | -9 | 4% | 6
COc1cc(NS(=O)(=O)c2ccc([N+](=O)[O-])cc2)c2ncccc2c1 | 0.89µM* | nt | nt | 0.89µM* | nt
COc1ccc(NC(=S)NC2CC3CCC2C3)c(OC)c1 (configuration not stated) | 5µM* | -8% | -4 | 11µM* | 5
c1cc(Nc2cccc3nccnc23)c2nccnc2c1 | 0.28µM* | -11% | 26 | 1.1µM* | -1
COc1ccc(CCNC(=O)COC(=O)c2cc(S(=O)(=O)NCc3ccccc3)ccc2O)cc1OC | 5% | -3% | 11 | -4% | -4
S=C(Nc1ccccc1)Nc1ccc(OCc2ccccc2)cc1 | 11µM* | 2% | 3 | -7% | -1
CCc1nnc(NC(=O)CSc2nnc(COc3ccccc3C)o2)s1 | 11µM* | 7% | 7 | ? | -3
Cc1c(Cl)cccc1NC(=S)NNc1ncc(C(F)(F)F)cc1Cl | 16µM* | nt | -4 | ? | 2
COc1cccc(OC)c1/C(O)=C(\C#N)c1nc2ccccc2[nH]1 | 3% | ? | 23 | -8% | 0
Cc1sc2ncnc(NC3CCN(Cc4ccccc4)CC3)c2c1C | ? | 1% | -22 | 16µM* | 18
O=C(NNc1ncccc1Cl)c1c(Cl)cccc1Cl | 4µM* | -3% | -3 | 14µM* | 1
CCCC(=O)NC(=S)Nc1cccc2c(O)cccc12 | 13µM* | 0% | 5 | ? | -1
CN=C(NC#N)NCCSCc1csc(N=C(N)N)n1 | 6% | nt | nt | -2% | nt
COc1ccc(S(=O)(=O)Cc2ccc(C(=O)NCc3ccccc3)o2)cc1 | 20% | 2% | ? | -12% | 5
CCc1cc(-c2oncc2-c2ccc(OC)cc2)c(O)cc1OC | ? | nt | nt | 14µM* | nt
CCC(=O)N1N=C(c2cccs2)CC1c1ccc(C)cc1 (configuration not stated) | 5% | 1% | -8 | 4% | 9
Clc1ccc(CNc2nc(CN3CCOCC3)nc3scc(-c4ccccc4)c23)cc1 | 11µM* | -11% | -12 | 8.9µM* | ?
CCCOc1ccc(/C=N/Nc2cc(N3CCOCC3)ncn2)c(O)c1 | ? | ? | -11 | 18µM* | 11
c1ccc(-n2ncc3c(NCc4cccnc4)ncnc32)cc1 | nt | 5% | 4 | 1.4µM* | -1
Cc1cc(C)nc(-n2nc(C)cc2NC(=O)CNC2CCCCC2)n1 | 2.5µM* | -3% | -7 | 6.3µM* | 1
O/N=C/c1ccc2ccccc2n1 | -30% | 2% | 3 | -5% | 1
SMILES | RORg inh | uPA generation | TRPV1 PAM | VP16 counter | TRPV1 agonist
COc1ccc2c(c1)C(=O)[C@@H](OC(=O)NS(=O)(=O)c1ccc(C)cc1)[C@H](c1ccc(OC)c(Br)c1)O2 | -33% | nt | nt | 6% | nt
CCCC(C)C(=O)Nc1nc(C)c(-c2csc(Nc3ccc(Cl)cc3)n2)s1 (configuration not stated) | ? | ? | 1 | 11µM* | -1
COc1ccc(OC)c(-c2ccccc2/C=N/NS(=O)(=O)c2ccc(C)cc2)c1 | 7%[10 µM] | nt | nt | 5%[10 µM] | nt
CN1CCN(c2nc(-c3cccc([N+](=O)[O-])c3)nc3ccccc23)CC1 | -22% | -4% | 3 | -8% | 13
Cc1ccc(OS(=O)(=O)c2ccccc2)c(/C=N/N=C2\NC(=O)C(C)S2)c1 (configuration not stated) | 8.9µM* | 4% | 6 | 16µM* | 4
Cc1ccc2nc(NC(=O)CCCC(=O)O)sc2c1 | 1.1µM* | ? | -9 | 0.79µM* | -2
COC(=O)c1sccc1NC(=S)NCc1ccc(Cl)cc1 | 0.79µM* | -1% | -8 | 1.3µM* | ?
COc1ccc(CCn2c(C)nc3c(c(=O)c4ccccc4n3C)c2=O)cc1 | -15% | -3% | 3 | 2% | 1
COc1ccc(-c2nn(-c3ccccc3)cc2C(=O)N/N=C/c2ccc([N+](=O)[O-])o2)cc1 | -4% | 0% | 7 | 2%[10 µM] | 0
COc1cccc(CNC(=O)C2CC(=O)N(c3ccc4c(c3)OCCO4)C2)c1 (configuration not stated) | nt | 2% | -12 | nt | 21
COc1ccc(-c2cn3cc(Cl)ccc3n2)cc1OC | 19% | 0% | -6 | -3% | 5
NC(=O)c1ccc(N=Cc2ccc([N+](=O)[O-])s2)cc1 | ? | 18% | 8 | 5.6µM* | 0
CCCOc1ccccc1/C=N/NC(=O)C1CC1 | 8.9µM* | 10% | 5 | -1% | 2
OCCCNC(=S)Nc1ccc(Oc2ccccc2)cc1 | -14% | -2% | -4 | ? | 18
CCOC(=O)COc1ccc2nsnc2c1Cl | -13% | 3% | 24 | 2% | -1
COc1ccc(Cl)cc1/C=C/c1ccc2cccc(O)c2n1 | 0.89µM* | ? | 3 | 0.79µM* | 0
CC(C)c1ccccc1NC(=S)NN(Cc1ccccc1)c1ccccc1 | 2.2µM* | 2% | 12 | ? | ?
COc1ccc(-c2ccc(C)cc2)cc1C1C2C=CCC(C)C2C(=O)N1Cc1ccccc1 (configuration not stated) | 41% | nt | nt | -13% | nt
CCOc1cc(C2NN=C(c3ccc(C)cc3)S2)ccc1O (configuration not stated) | 1.1µM* | -3% | 4 | 14µM* | 7
CCNc1nc(NCC)nc(N/N=C/c2ccc(N(C)C)cc2)n1 | 7.9µM* | -1% | -1 | ? | -1
Clc1ccc(-c2nnnn2-c2ccc(Cl)cc2)cc1 | 2% | -4% | -26 | -15% | 7
CCCN1C(=S)c2ccccc2C1c1ccccc1 (configuration not stated) | 10µM* | 3% | -7 | -1% | 3
C[C@@]12C(=O)N(CCO)CC(=O)N1[C@H](/C=C/c1ccccc1)[C@@H]1C(=O)N(c3ccccc3)C(=O)[C@@H]12 | 18% | 4% | -8 | 6% | 2
CS(=O)(=O)c1ccc(S(=O)CC(=O)Oc2ccc(Cl)cc2)c([N+](=O)[O-])c1 (configuration not stated) | 4µM* | ? | 8 | -25% | 3
